From PubChem
Shown are actives, neighbours in structure and some others; about 11% of the full set was active somewhere.
Tau fluor counter = Counterscreen qHTS for Inhibitors of Tau Fibril Formation, Fluorescence Polarization; Potency, µM (top dose mostly 57.7 µM), for inactives: top-dose activity change, negative = decrease; AID 1463, 2008; tau K18 P301L Alexa594 fluorescence, heparin fibrillization; 280,000 tested, 0.93% active; also: potency is read from the fitted curve at half-maximal effect; nearly all actives have a fitted effect of over 55% in size
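Human tau K18 P301L (15 uM unlabeled, 0.24 uM Alexa 594-labeled) in 100 mM sodium acetate pH 7 with 20 uM heparin, 6 hr at 37 C. ThT 30 uM added, 1 hr ambient; Alexa 594 FP and total fluorescence read at 555/632 nm.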
Tau ThT inhib = qHTS for Inhibitors of Tau Fibril Formation, Thioflavin T Binding | recombinant tau K18 P301L (four-repeat tau fragment), heparin-induced fibrillization, ThT fluorescence | Potency, µM (highest dose often 57.4 µM), for the others: top-dose activity, negative = inhibition, actives largely listed as inhibitors | 270,000 tested, 2.1% active; also: potency is read from the fitted curve at half-maximal effect; nearly all actives have a fitted effect of over 55% in size
Target sequence (P10636 561-689 P618L limits assumed): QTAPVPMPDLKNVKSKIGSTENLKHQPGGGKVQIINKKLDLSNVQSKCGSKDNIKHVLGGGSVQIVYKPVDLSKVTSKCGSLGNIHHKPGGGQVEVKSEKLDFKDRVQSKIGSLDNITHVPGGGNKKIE
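Aggregation was driven by heparin (20 uM final) acting on recombinant tau […] bearing P301L in 100 mM sodium acetate pH 7; fibrils were detected with Thioflavin T.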
FBPA coupling cs = qHTS Assay for Inhibitors of Fructose-1,6-bisphosphate Aldolase from Giardia Lamblia: Coupling assay counterscreen; coupling enzyme system counterscreen, AmpLite Red fluorescence; 290,000 tested, 0.67% active; activity change, negative = inhibition, % at 58.2 µM, hits read low; in the data active = activity change below about -30%
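Compounds tested against the coupling enzymes alone at 57.5 uM final; readout was AmpLite Red fluorescence (525/598 nm) after 20 min at RT.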
Sfp PPTase inh = qHTS Assay for Inhibitors of Bacillus subtilis Sfp phosphopantetheinyl transferase (PPTase). 4'-phosphopantetheinyl transferase ffp (Bacillus subtilis), Q9F4F7. Biochemical Sfp PPTase activity, qHTS. Potency, µM, inactives show largest response in the series, negative = inhibition, most hits filed as inhibitors. 310,000 tested, 3.5% active. AID 1490, 2009;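 also: the enzyme is Sfp with the accession as filed and its product quenches rhodamine fluorescence; potency is read from the fitted curve at half-maximal effect; 0% = enzyme reaction without inhibitor and -100% = no enzyme wells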
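Compounds were incubated with enzyme (final 15 nM) for 15 min at room temperature before substrate addition started the reaction. Fluorescence at 525 nm excitation, 598 nm emission was recorded immediately and after 30 minutes.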
Tau fibril FP = qHTS for Inhibitors of Tau Fibril Formation, Fluorescence Polarization; Microtubule-associated protein tau (Homo sapiens), P10636; Potency, µM (top dose mostly 57.7 µM), without a hit: top-dose activity, negative = inhibition, usual class: inhibitors; 280,000 tested, 0.39% active; K18 P301L tau heparin fibrillization, Alexa594 FP, 6 h; also: potency is read from the fitted curve at half-maximal effect; nearly all actives have a fitted effect of over 55% in size
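Compound effects on tau fibrillization are measured by Alexa 594 fluorescence polarization (ex 555, em 632 nm). K18 P301L tau is used at 15 uM with 0.24 uM labeled tracer, and 20 uM heparin induces aggregation over 6 hr at 37 C.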
G9a block = qHTS Assay for Inhibitors of Histone Lysine Methyltransferase G9a | Histone-lysine N-methyltransferase EHMT2 (Homo sapiens), Q96KQ7 | G9a H3K9 monomethylation, AlphaScreen, 2 h | Potency, µM (top dose mostly 102 µM), without a hit: at the top dose activity, negative = inhibition, usual class: inhibitors | 350,000 tested, 8.8% active | AID 504332, 2011; also: potency is read from the fitted curve at half-maximal effect; nearly all actives have a fitted effect of over 75% in size
Target sequence (Q96KQ7 913-1193 limits assumed): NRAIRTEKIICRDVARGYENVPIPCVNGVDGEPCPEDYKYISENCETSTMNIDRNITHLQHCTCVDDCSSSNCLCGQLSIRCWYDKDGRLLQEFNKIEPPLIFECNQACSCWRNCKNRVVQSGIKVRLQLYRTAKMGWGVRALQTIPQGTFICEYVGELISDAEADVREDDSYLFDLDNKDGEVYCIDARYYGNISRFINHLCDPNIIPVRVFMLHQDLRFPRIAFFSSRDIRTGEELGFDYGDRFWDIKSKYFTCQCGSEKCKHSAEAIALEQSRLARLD
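Chemiluminescent proximity detection of H3K9 monomethylation, read after 10 min bead incubation in the dark. Reaction: 20 nM G9a, 500 nM biotin-H3K9 peptide, 20 uM SAM cofactor, 2 h, room temperature, following 15 min enzyme-compound preincubation.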
Numbers without * were called inactive; ? = inconclusive; nt = no result given; [ ] = another dose, or the depositor's remark. Unless noted, calls follow the shape of the dose curve; as a rule, active = well fitted curve in the direction sought with a large enough effect; inconclusive = small, poorly fitted or top-dose-only effect, or another doubt; inactive = no such curve, though single readings can be large; an effect the other way counts as inactive or inconclusive. Unless noted, % is scaled to controls: 0 for no effect and ±100 for the full control effect.

SMILES	Tau fluor counter	Tau ThT inhib	FBPA coupling cs	Sfp PPTase inh	Tau fibril FP	G9a block
O=C(Nc1cccc(S(=O)(=O)Nc2ccc(Cl)cc2)c1)c1cc2c(s1)CCCC2	?	6%	2	34%	14µM*	?
Cn1cccc1C(=O)N1CCC2(CC1)CCN(c1ccccn1)CC2	nt	nt	1	2%	nt	-2%[12.7 µM]
COC(=O)CCC(=O)Oc1ccc(OC(=O)CCC(=O)OC)cc1	-14%	?	-1	5%	-7%	50µM*
Cc1ccc(-c2ccc(CCC(=O)O)o2)cc1	6%	-13%	11	45µM*	9%	?
O=C1OC(c2ccccc2)=N/C1=C\N1CCCCC1	-4%	5%	2	3%	5%	7%[59 µM]
Cc1ccc(C(=O)c2c(N)c(-c3nc(-c4ccc5c(c4)OCO5)cs3)c3ccccn23)cc1C	?	?	nt	nt	13%	7%[59 µM]
COc1cc(CN(C)CC2CCCN(CCc3cccc(C(F)(F)F)c3)C2)ccc1O (centres undefined)	nt	nt	-2	12%	nt	45µM*
CC(C)CNc1nc(C#N)nc(Nc2ccccc2)n1	nt	nt	1	nt	nt	nt
O=C(NCCCCCCNC(=O)c1cncc(O)c1)c1cncc(O)c1	6%	nt	1	-16%	-5%	71µM*
CCc1ccc(CN2CCN(C(=O)c3ccco3)CC2)cc1	nt	nt	-6	?	nt	11µM*
Clc1ccc(/C(Cc2nc3ccccc3[nH]2)=N\Nc2ccccc2)cc1	13µM*[quencher]	?	2	-3%	-8%	7.1µM*
C/C(CCC(C)C)=N\NS(=O)(=O)c1ccc(C)c([N+](=O)[O-])c1	-23%	-17%	2	-18%	-2%	13µM*
Cc1ccc(C(=O)OCC(=O)Nc2cccc(S(=O)(=O)N3CCOCC3)c2)o1	nt	nt	nt	nt	nt	3%[12.7 µM]
O=C(Nc1cc(C(F)(F)F)ccc1-n1cncn1)c1ccc(Cl)cc1	-21%	-16%	-1	-4%	-17%	-1%
COc1cccc(C=Nc2ccc3c(c2)CCC3)c1O	nt	nt	-5	18%	nt	-9%
CCOC(=O)c1cnc(-c2ccc(C(F)(F)F)cn2)[nH]c1=O	-5%	-17%	-1	45µM*	-1%	-25%
CCCNC(=O)OC[C@H]1O[C@H](CCO/N=C/c2ccc(C(=O)N3[C@H](c4ccc(C)cc4)[C@@H](C)CC[C@H]3C(=O)OC)cc2)C=C[C@@H]1Oc1ccc(OC)cc1	-7%	-17%	-6	22%	-3%	71µM*
CCCCC(=O)NC(=S)NNC(=O)c1ccc(Cl)cc1Cl	-2%	-12%	-1	?	-1%	-136%[59 µM]
CN[C@@H]1[C@H](O[C@@H]2O[C@H](CO)[C@@H](N)[C@H](O)[C@@H]2O)O[C@H]2C[C@@H](N)[C@@H](O[C@H]3[C@@H](O)[C@H](O)[C@H](N)C[C@@H]3N)O[C@H]2[C@H]1O	nt	nt	-2	11%	nt	43%[21.5 µM]
Cc1cc2oc(C(=O)N(Cc3ccc(N(C)C)cc3)Cc3ccco3)c(C)c2cc1Cl	?	-15%	nt	nt	7%	13µM*
Clc1ccccc1CNc1nc2ccccc2n2cnnc12	-12%	6%	1	27%	5%	18%
Cn1cc(C(=O)N2CCN(c3cccc(Cl)c3)CC2)c(=O)c2cc(S(=O)(=O)N3CCCC3)ccc21	-12%	-2%	nt	nt	-10%	9%[59 µM]
CC(C)N1CCC2(CC1)C(C#N)=C(N)NC(S)=C2C#N	?	20µM*	-6	-9%	?	1.6µM*
Cc1cccc(-n2nc(C)c3c2NC2=C(C(=O)CCC2)C3c2ccccn2)c1 (centres undefined)	-8%	-13%	1	2%	-1%	35µM*
Cc1c(NC(=O)CC(=O)Nc2c(C)n(C)n(-c3ccccc3)c2=O)c(=O)n(-c2ccccc2)n1C	3%	-4%	-4	16%	-1%	2%[59 µM]
SMILES	Tau fluor counter	Tau ThT inhib	FBPA coupling cs	Sfp PPTase inh	Tau fibril FP	G9a block
C=CCn1c(C)cc(C(=O)CSc2n[nH]c(N)n2)c1C	-10%	-6%	-2	-11%	0%	32µM*
Cc1[nH]c2ccccc2c1N=Nc1cc(C(=O)O)cc(C(=O)O)c1	-8%	?	4	-1%	0%	35µM*
CCOc1ccccc1OCCNC1CCCC1	-5%	-6%	0	-10%	-6%	45µM*
COc1ccc(Cl)cc1NC(=O)CN(C)CC(=O)Nc1ccccc1C(F)(F)F	-18%	-16%	2	5%	6%	90%[59 µM]
S=C(NCCCN1CCOCC1)NC1CC1	4%	-1%	2	-6%	0%	?
CCCCn1c(N)c(N(CC(C)C)C(=O)c2cc(-c3ccncc3)nc3ccccc23)c(=O)[nH]c1=O	nt	nt	nt	nt	nt	56µM*
CC(C)(C)OC(=O)NCc1ccc(CNC(=O)c2[nH]cnc2C(=O)N[C@@H](Cc2ccccc2)C(=O)OCc2ccccc2)cc1	nt	nt	-2	22%	nt	17%
O=C(C1=NN[C@@H]2C(=O)N(c3ccccc3C(F)(F)F)C(=O)[C@H]12)c1cnccn1	?	nt	0	4%	-18%	?
Cc1ccc(C(=O)OCc2cc(=O)n3nc(CC(C)C)sc3n2)cc1	11%	9%	nt	nt	-1%	1%[59 µM]
COc1ccc(CCn2c(Br)nc3c2c(=O)[nH]c(=O)n3C)cc1	5%	4%	5	5%	4%	-41%
CCCOc1ccc(C(=O)N(Cc2ccc(N(C)C)cc2)CC2CCCO2)cc1 (centres undefined)	-23%	?	nt	nt	3%	11µM*
CCCOC(=O)C1=C(C)NC2=C(C(=O)CC(C)(C)C2)C1c1ccc(N(C)C)cc1 (centres undefined)	-18%	-11%	-1	-1%	0%	35µM*
NS(=O)(=O)c1ccc(N=Nc2ccc(=O)[nH]c2O)cc1	-16%	16µM*	-32*	?	-22%	-31%[2.33 µM]
COc1ccccc1NCCC(=O)OCC(=O)NC1CCCCC1	-13%	-8%	-1	8%	-2%	3.5µM*
CCCc1cc(C(=O)Nc2cc(OC)ccc2OC)cs1	nt	nt	-4	-1%	nt	nt
Cc1cc(C)c(Cc2c(C)nc3c(C(=O)NCc4ccco4)cnn3c2C)c(C)c1	-14%	?	0	56µM*	-16%	?
COc1ccc2cc(CN(CCc3ccccc3)Cc3nnnn3CC3CCCO3)c(=O)[nH]c2c1 (centres undefined)	-5%	0%	-1	-17%	6%	-33%
COCCn1c(=O)c(-c2ccc(Cl)cc2)nc2cnc(OC)nc21	nt	nt	-4	4%	nt	9%[12.7 µM]
O=C(O)C(Cc1c[nH]c2ccccc12)NS(=O)(=O)c1cccc2nsnc12 (centres undefined)	7%	14%	-11	56µM*	3%	?
